Measured values as given in PubChem BioAssay (NCI).
The panel holds about 83,000 compounds, 20% with a hit somewhere; the sample as a whole holds those more often.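 Growth was measured after 48 h exposure to one concentration of compound in 96-well plates. Values under 10 count as active.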 Values without a mark were called inactive. The source made the active and inactive calls.

system: NCI-H226 lung; assay: NCI-60 one-dose screen, 48 h (100 = growth as untreated, 0 = no growth, -100 = all killed); conditions: 10 µM unless noted

| Structure (SMILES) | growth |
| --- | --- |
| Fc1ccc(-c2nnc(-c3c(-c4ccc(F)cc4)nc4ncccn34)o2)cc1 | 113% |
| S=c1[nH]nc2sc3ccccc3n12 | 106% |
| Clc1ccc2nc(Cl)c3ccccc3c2c1 | 71.7% |
| CCOC(Cc1c(N)[nH]c(=S)[nH]c1=O)OCC | 96.8% |
| COc1ccc(-c2nnc(COc3ccc(NC(=O)Nc4cc(C(F)(F)F)cc(C(F)(F)F)c4)cc3F)o2)cc1 | 7.41% (active) |
| Clc1cccc(Cc2cn3cc(-c4ccccc4)nc3s2)c1 | 73% |
| ClC1=C(Cl)C(Cl)=C(Cl)C1=C/C=C/c1ccccc1 | -70.5% (active) |
| O=[N+]([O-])c1cnc(Sc2ccncn2)c([N+](=O)[O-])c1 | 99.6% |
| O=C(N1CCC(CN=c2cc3n(-c4ccc(Cl)cc4)c4ccccc4nc-3cc2Nc2ccc(Cl)cc2)CC1)N1CC1 | 37.2% |
| COc1cc(/C=C2\CCC/C(=C\c3ccc(OCC4CO4)c(OC)c3)C2=O)ccc1OCC1CO1 (configuration not stated) | 86.2% |
| COc1ccc(-n2nnc(C(=O)O)c2-c2cc(OC)c(OC)c(OC)c2)cc1 | 104% |
| Nc1nc(N)c([N+](=O)[O-])c(=O)[nH]1 | 102% |
| Oc1[nH]c2ccccc2c1/C=c1/ccc2c(c1)N=C(c1cc(F)cc(F)c1)N=2 | 85.4% |
| O=c1ccn(C2CCCO2)c(=O)[nH]1 (configuration not stated) | 114% |
| COc1ccc2nc3cc(Cl)ccc3c(Nc3cc(C(C)C)c(O)cc3C)c2c1 | 79.5% |
| COc1ccc(-c2cnnn2-c2cc(OC)c3c(c2)OCO3)cc1 | 88.4% |
| CC1=CC(=O)C(C(C)=Nc2ccccc2Cl)C(=O)O1 (configuration not stated) | 104% |
| O=[P@@]1(c2ccccc2)O[C@H](COCc2ccccc2)[C@@H](OCc2ccccc2)[C@H](OCc2ccccc2)[C@H]1NCc1ccccc1 | 40.6% |
| COc1ccc(-c2noc(N)c2-c2cc(OC)c3c(c2)OCO3)cc1 | 86.3% |

| Structure (SMILES) | growth |
| --- | --- |
| CN(C)c1nc(-c2ccco2)n2nc(-c3ccco3)cc2n1 | 87.1% |
| COc1cccc(C2C(C#N)=C(N)Oc3cc(OC)ccc32)c1 (configuration not stated) | 72.6% |
| c1cnc2ccc3ncccc3c2c1 | 105% |
| O=C(c1ccccc1)c1ccco1 | 106% |
| CCOC(=O)C1=NN(c2ccc(Cl)cc2)C2C3N(c4ccc(Cl)cc4)N=C(C(=O)OCC)N3c3ccccc3N12 (configuration not stated) | 107% |
| Cc1cc(NC(=O)c2ccc(N)cc2)ccc1N=Nc1ccc2c(O)c(N=Nc3ccc(Cl)c(S(=O)(=O)O)c3)c(S(=O)(=O)O)cc2c1 | 81.9% |
| O=C(Nc1cccc(C(F)(F)F)c1)Nc1ccc(OCc2nnc(-c3ccc(Cl)cc3)o2)c(F)c1 | 94.9% |
| CCN1C(=O)c2ccc3c4c(ccc(c24)C1=O)C(=O)N(CCCNCc1ccccc1OC)C3=O | -36.6% (active) |
| C=C1c2c(C)nn(-c3ccc(C#CCOC4OC(CO)C(O)C(O)C4O)cc3)c2N(C)C23C[C@H]1C1(C)c4c(C)nn(-c5ccc(C#CCOC6OC(CO)C(O)C(O)C6O)cc5)c4N(C)C(C)(C[C@H]12)C3 (some centres not stated) | 23.4% |
| O=C(Nc1ccc(OCc2nnc(-c3ccccc3)o2)c(F)c1)Nc1ccc(Cl)c(C(F)(F)F)c1 | 59.3% |
| O=C(/C=C/c1ccccc1Cl)c1ccc(O)cc1 | 95.2% |
| O=C(Nc1ccncc1)C(=O)c1cn(S(=O)(=O)c2cccc(F)c2)c2ccccc12 | 75.8% |
| COc1cc(/C=C/C(=O)c2ccc(F)cc2)ccc1OCCCCCOc1cc2c(cc1OC)C(=O)N1CCCC1C=N2 (configuration not stated) | -49.7% (active) |
| O=C(/C=C/c1ccc(O)c(O)c1)N1CCN(c2ccc(Cl)cc2)CC1 | 63.8% |
| O=C(OCCBr)c1ccc(Cl)c([N+](=O)[O-])c1 | 126% |
| COc1ccc2c(c1)/C(=C\c1c[nH]c3ccc(F)cc13)C(=O)N2 | 92.6% |
| Cc1cc(C(=O)O)c(C)cc1C(=O)O | 101% |
| O=C1/C(=N/O)CCc2ccccc21 | 101% |
